The values below come from PubChem BioAssay (Tox21).

Results filed as inconclusive are left out. Unmarked numbers belong to inactive results. Calls follow the shape of the dose curve; as a rule, active = well fitted activation curve with a large enough effect in the signal ratio in the repeat runs (not every such curve was filed as active); inconclusive = weak or mixed curves; inactive = flat fitted curve, though single readings scatter; the % refers to the signal ratio.
% is scaled to controls: 0 for no effect and ±100 for the full control effect.

The nature of this assay: qHTS assay to identify small molecule agonists of the TGF-beta/Smad signaling pathway (AID 1346859). To be noted: SBE-bla HEK293T, TGF-beta/Smad beta-lactamase reporter, 5 h; series mostly up to 76.8 µM; activation: at the top concentration. From the text: U.S. Tox21 Program National Center for Advancing Translational Sciences [NCATS] NIH Chemical Genomics Center [NCGC] U.S. Environmental Protection Agency [EPA] National Institutes of Environmental Health Sciences [NIEHS] National Toxicology Program [NTP] U.S. Food and Drug Administration [FDA] Tox21 Assay Overview: Transforming growth factor beta (TGF-beta) superfamily consists of a large number of structurally related dimeric proteins that act as hormones or local mediators in regulating a wide range of biological functions. This superfamily includes TGF-betas themselves, the bone morphogenetic proteins (BMPs) and the activins. These ligands induce oligomerization of serine/threonine receptor kinases and phosphorylate the cytoplasmic signaling molecules of Smad protein family. CellSensor SBE-bla HEK 293T cell line (Life Technologies, Carlsbad, CA), responsive to TGF-beta was used to screen Tox21 10K compound library for identification of agonists/antagonists of the Smad signaling pathway. This cell line contains a beta-lactamase reporter gene under control of the Smad binding element (SBE) stably integrated into HEK 293T cells.
Tox21 Assay Protocol Summary: SBE-bla HEK 293T cells were dispensed at 4,000/well in 6 uL of assay medium into black wall/clear-bottom 1536-well plates using a Multidrop Combi (ThermoFisher Scientific, Waltham, MA) dispenser. After the assay plates were incubated at 37 C and 5% CO2 for an overnight, 23 nL of compounds dissolved in DMSO, positive controls or DMSO only was transferred to the assay plate by a Pintool station (Kalypsys, San Diego, CA). The assay plates were incubated at 37 C and 5% CO2 for 5 hr. One uL of LiveBLAzer B/G FRET substrate (Life Technologies) was added using a Flying Reagent Dispenser (Aurora Discovery, San Diego, CA) and the plates were incubated at room temperature for 2 hr. Fluorescence intensity (405 nm excitation, 460 nm and 530 nm emissions) was measured using an Envision plate reader (PerkinElmer, Shelton, CT).
A general note: In qHTS, concentration-response curves come from the screen itself.
Turning to `COc1cc2[nH]c(=O)[nH]c(=O)c2cc1OC`, the “activation” value is 0.366% [at 35.3 µM].

`CCCCC(CC)C(=O)OCCOCCOCCOCCOC(=O)C(CC)CCCC` (stereo not given): the “activation” value was 2.48%.

Regarding `CO[C@H]1O[C@H](CO)[C@@H](O)[C@H](O)[C@H]1O`, the “activation” value was 2.52%.

Take `CSc1ccc(Oc2ccc(S(N)(=O)=O)cc2CN(C)C)cc1C`: the “activation” value is -1.52%.

On to `C/C=C/C=C/CCCCCCCO`, for which the “activation” value is -3.97%.

As for `CC(Cl)C(Cl)Cl` (stereo not given), the “activation” value is -4.63%.

Regarding `CN1C(=O)CC(C)(c2ccccc2)C1=O` (stereo not given), the “activation” value is -0.226% [at 35.3 µM].

As for `CCCCCCCCCCOS(=O)(=O)O`, the “activation” value is 5.59%.

As for `CNC(=O)N(c1ccccc1)c1ccccc1`, the “activation” value was 0.481%.

In the case of `ON(Cc1ccccc1)Cc1ccccc1`, the “activation” value is -1.08%.

With `CC(CCc1ccc2c(c1)OCO2)NN` (stereo not given), the “activation” value is -0.218% [at 35.3 µM].

For `CCOC(=O)[C@@H](C)Oc1ccc(Oc2nc3ccc(Cl)cc3o2)cc1`, the “activation” value was -1.04%.

Consider `CCCOC(=O)c1ccc(N)cc1`, for which the “activation” value was -0.18% [at 35.3 µM].

In the case of `CCN(Cc1cccc(S(=O)(=O)O)c1)c1ccc(C(=C2C=CC(=[N+](CC)Cc3cccc(S(=O)(=O)[O-])c3)C=C2)c2ccccc2)cc1`, the “activation” value was -0.404% [at 35.3 µM].

On to `CCCC1C(CC)=CC(CC)=CN1c1ccccc1` (stereo not given), for which the “activation” value was -1.45%.

For the compound `O=C(N[C@@H](c1ccccc1)[C@@H]1CCCCN1)c1cccc(C(F)(F)F)c1Cl`, the “activation” value is -8.32%.

In the case of `CO[Si](C)(OC)OC`, the “activation” value was 0.831%.

As for `CC(C)(CCl)c1ccccc1`, the “activation” value was -3.39%.

For `O=C(/C=C/c1ccccc1)OCCCc1ccccc1`, the “activation” value was 1.33%.

Take `NC(=O)N(O)[C@@H]1COc2cc(OCc3ccccc3)ccc21`: the “activation” value was 9.22%.

With `CC1CC(O)CC(C)(C)C1` (stereo not given), the “activation” value was 0.154%.

Turning to `C[Si](NC1CCCCC1)(NC1CCCCC1)NC1CCCCC1`, the “activation” value is -0.675%.

Take `CC(=O)OCC(=O)[C@@]12OC(C)(C)O[C@@H]1C[C@H]1[C@@H]3C[C@H](F)C4=CC(=O)C=C[C@]4(C)[C@@]3(F)[C@@H](O)C[C@@]12C`: the “activation” value is -0.981% [at 35.3 µM].

Consider `COCCOC`, for which the “activation” value is 2.65%.

On to `O=C(CS)OCCOC(=O)CS`, for which the “activation” value is 2.47%.

For the compound `CCOC(=O)N1CCC(n2c(=O)[nH]c3cc(Cl)ccc32)CC1`, the “activation” value was -4.97% [at 35.3 µM].

Take `CC(C)OCC1CO1` (stereo not given): the “activation” value is 2.33%.

As to `CCC(Cc1ccccc1)(C(=O)c1ccc(N2CCOCC2)cc1)N(C)C` (stereo not given), the “activation” value was -3.43%.

Consider `CCC(C)(O)CCC=C(C)C` (stereo not given), for which the “activation” value is 1.66%.

As for `O=C1NCCN1`, the “activation” value is 0.418%.

For the compound `CC(C)CCCC(=O)O`, the “activation” value was 0.434%.

As for `CN1CCCN=C1/C=C/c1cccs1`, the “activation” value was -1.27% [at 35.3 µM].

On to `CN1CCN(c2c(F)cc3c(=O)c(C(=O)O)cn4c3c2OCN4C)CC1`, for which the activation is -0.914% [at 15.8 µM].

As for `COc1ccc([C@@H]2Sc3ccccc3NC(=O)[C@@H]2O)cc1`, the “activation” value was 1.64% [at 35.3 µM].

As to `CC(=O)[C@H]1CC[C@H]2[C@@H]3C[C@H](C)C4=CC(=O)CC[C@]4(C)[C@H]3[C@@H](O)C[C@]12C`, the “activation” value was -2.96% [at 35.3 µM].

Take `OC(CCCN1CCCCC1)(c1ccccc1)c1ccccc1`: the “activation” value was -1.88% [at 35.3 µM].

Consider `Cn1c(=O)c2c(ncn2CC(=O)O)n(C)c1=O`, for which the “activation” value is 2.7% [at 35.3 µM].

On to `C/C=C(\C)C(=O)OCCC(C)CCC=C(C)C` (stereo not given), for which the “activation” value was -1.07%.

Consider `CC1=NN(c2ccc(C(=O)O)cc2)C(=O)C1`, for which the “activation” value is -0.0138%.

As for `CC(=O)Oc1ccc(C(=C2CCCCC2)c2ccc(OC(C)=O)cc2)cc1`, the “activation” value was -1.05% [at 35.3 µM].
